Source: PubChem (several laboratories)
Sampled rows, rich in hits. Any-hit rate of the full collection: about 3.5%.
SKN-1 block = blocks SKN-1 activity in C. elegans; C. elegans VP596 Pgst-4::GFP/RFP ratio, acrylamide-induced, 24 h; 0.49% of 360,000 active; AID 624304; inhibition, % at 21.8 µM;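 active means interference check ratio from 0.5 to 1.5 plus GFP to RFP signal ratio inhibition reaching or exceeding a fixed threshold, cut at about 30% in these data, passing the limit was not always enough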
ATG4B inh = blocks human ATG4B protease cleavage of LC3 substrate; inhibition, % at 8.33 µM; 0.51% of 340,000 active; ATG4B cleavage of LC3-PLA2, NBD-HPC fluorescence, 1 h; Q9Y4P1; in the data active means inhibition above about 40%
Target sequence (Q9Y4P1 whole entry, looked up): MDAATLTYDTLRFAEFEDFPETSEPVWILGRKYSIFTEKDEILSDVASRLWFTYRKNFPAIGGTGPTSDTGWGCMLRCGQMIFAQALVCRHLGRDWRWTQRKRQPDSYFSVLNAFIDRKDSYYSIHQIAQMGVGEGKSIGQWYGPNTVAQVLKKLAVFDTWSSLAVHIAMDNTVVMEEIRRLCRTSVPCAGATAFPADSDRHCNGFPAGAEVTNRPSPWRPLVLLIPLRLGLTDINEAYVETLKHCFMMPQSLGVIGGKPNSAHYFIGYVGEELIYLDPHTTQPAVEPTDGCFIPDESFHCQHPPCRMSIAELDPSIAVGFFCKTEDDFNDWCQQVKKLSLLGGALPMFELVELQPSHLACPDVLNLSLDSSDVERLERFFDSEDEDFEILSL
CHRM1 PAM = positive allosteric modulators of human M1 muscarinic receptor; AID 588819; 0.088% of 360,000 active; activation, % at 3 µM; CHO-K1 hM1, Fluo-8 calcium fluorescence, ACh EC20; 0% = ACh EC20, 100% = maximal ACh; P11229; in the data active means activation above about 19%, passing the limit was not always enough
CHRM1 antagonist = human CHRM1 antagonism; CHO-K1 hM1, Fluo-8 calcium fluorescence, ACh EC80 antagonist; inhibition, % at 3 µM; 1.3% of 360,000 active; AID 588852;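 active means percent inhibition above its own plate's cutoff, namely the mean of that plate's compound wells plus 3 SD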;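 further: peak over basal fluorescence ratio during 140 s after agonist addition; 0% = ACh EC80 plus DMSO and 100% = DMSO alone without agonist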
CHRM1 agonist = activates human CHRM1 receptor. CHO-K1 hM1, Fluo-8 calcium fluorescence, agonist mode; 0% DMSO, 100% acetylcholine EC100. 0.33% of 360,000 active. P11229. AID 588814. activation, % at 3 µM;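 active means activation above the run's mean compound activation plus 3 SD, cut at about 16% in these data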;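 further: peak over basal fluorescence ratio within a 140 s kinetic read after compound addition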
Myeloid diff MLP = promotes myeloid progenitor differentiation; ER-HoxA9 myeloid progenitors, lysozyme-GFP differentiation, flow cytometry; calls only at 10 µM; 1% of 360,000 active;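 active means normalized GFP-positive differentiation at or above the plate's own cutoff, the solvent-only control mean plus 3 SD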;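 further: cells exposed to compound for four days before flow analysis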
An asterisk follows results filed as active; i = inactive; . = not tested or not shown; + = active, no number.

SMILES	SKN-1 block	ATG4B inh	CHRM1 PAM	CHRM1 antagonist	CHRM1 agonist	Myeloid diff MLP
Cc1cccc(C(=O)N2CCC(C)(C(=O)NS(=O)(=O)C3CC3)C2)c1C (stereo not given)	-8	.	5	-14	-2	i
CCOc1ccc(NC(=O)CN(C)C(=O)c2cc3c(s2)CCC3)cc1OCC	1	.	2	-8	-5	i
CCCCc1c(Cc2ccccc2)ncn1CCc1ccccc1OC	-10	.	.	.	.	i
CC1(C)Cc2nc3sc4c(SCC(=O)NCc5ccccc5)ncnc4c3cc2CO1	-6	10	-4	1	-6	+
COC(=O)c1sc2ncn(CC(=O)NCCc3ccc(OC)c(OC)c3)c(=O)c2c1C	-5	-2	11	-4	-4	i
CCCC(=O)N(Cc1cccnc1)c1nc2c(OC)ccc(Cl)c2s1	13	-1	10	-10	-2	i
Cc1ccc(C(C(=O)NC2CCCCC2)N(CC2CCCO2)C(=O)CNC(=O)c2cccs2)cc1 (stereo not given)	8	-14	-18	37*	-1	i
Cc1cccc(C)c1OCC(=O)Nc1nnc(C2CCCO2)s1 (stereo not given)	37*	13	9	-10	-6	i
O=C(Nc1nnc(-c2cccs2)o1)c1cccc(C(F)(F)F)c1	-3	17	-8	-4	41*	i
Cc1cccc(C)c1-n1nnnc1C(c1ccccc1OC(F)(F)F)N1CCN(C/C=C/c2ccccc2)CC1 (stereo not given)	11	.	-10	0	-3	i
S=C(Nc1ccc(Oc2ccccc2)cc1)NC1CCCCCC1	-14	28	-24	29*	-5	i
COC(=O)c1ccc(NC(=O)Nc2ccc(F)c(Cl)c2)cc1	-4	0	-19	32*	7	i
CCN(C(=O)COC(=O)CC(C)c1ccccc1)c1c(N)n(Cc2ccccc2)c(=O)[nH]c1=O (stereo not given)	2	-2	14	-3	0	i
CC1/C(=N/O)CC(c2ccccc2)NC1c1ccccc1 (stereo not given)	10	-2	-13	15	-12	i
Cc1cccn2c(=O)c(C=O)c(N3CCCCCC3)nc12	37*	-1	5	-5	-6	i
COc1ccc2c(c1)c(CC(=O)Nc1cc(C)ccc1C)c(C)n2C(=O)c1ccc(Cl)cc1	4	-9	-7	6	-5	+
CCCCN(C)c1c(C)nc2ccc(C(=O)NCCOc3ccc(OC)cc3)cn12	-3	.	-20	39*	-1	i
CC(C)(C)c1ccc(/C=C(\C#N)C(=O)NCCN2CCOCC2)cc1	1	1	2	7	-6	i
O=C1OCCN1C(=O)[C@H]1[C@H](c2ccc(Cl)cc2)C(c2ccccc2)=NN1c1ccccc1	-7	2	-13	26*	-3	i
O=c1ccc2c(-c3ccccc3)c3ccc(O)cc3oc-2c1	-19	i	-30	104*	+	+
CSc1nc(O)c(C(c2ccc(O)cc2)c2c(O)nc(SC)[nH]c2=O)c(=O)[nH]1	7	-1	10	-11	0	i
CC1(C)Cc2nc3sc4c(SCC(=O)O)ncnc4c3cc2CO1	11	-12	2	-4	-2	i
CC1CN(c2nc3ccccc3nc2SCC(=O)Nc2cccc(C(F)(F)F)c2)CC(C)O1 (stereo not given)	40	0	-3	7	-1	+
O=C(NCCn1cc(SCc2ccccc2F)c2ccccc21)c1c(F)cccc1F	0	-4	-20	32*	-5	i
C=CCOc1ccc2c(CC)cc(=O)oc2c1C	72*	2	2	-2	-11	i
SMILES	SKN-1 block	ATG4B inh	CHRM1 PAM	CHRM1 antagonist	CHRM1 agonist	Myeloid diff MLP
CCOc1cccc(-c2c(C(=O)N/N=C/c3ccsc3)nnn2-c2nonc2N)c1	30	7	16	-5	19*	i
O=C(OCC(=O)N(C1CCCCC1)C1CCCCC1)c1ccc(Cl)nc1	-11	4	24*	-22	0	i
CCOC(=O)NCc1ccc2c(c1)cc(C)n2C	52*	-5	-15	12	-7	i
CCn1c(CSc2n[nH]c(N)n2)nc2cc(C(=O)O)ccc21	37*	-4	2	0	-4	i
COc1ccc2c(c1)C(c1ccccc1)NC(=O)C2 (stereo not given)	3	2	-1	6	-3	i
CN(C)CCNc1nc(Oc2ccccc2)c2sccc2n1	4	.	-8	0	-9	i
CC(C)C(O)(C#CCN1CCCCC1)c1ccccc1 (stereo not given)	0	-7	-24	99*	-9	.
O=c1oc2ccc(Br)cc2cc1S(=O)(=O)c1ccc(F)cc1	6	16	12	-12	-2	i
c1ccc(COc2ccc(CNCc3cccnc3)cc2)cc1	0	-6	-32	31*	-12	i
Cc1c(C(c2cc3c(cc2Br)OCO3)c2c(C)n(C)n(-c3ccccc3)c2=O)c(=O)n(-c2ccccc2)n1C	22	2	-21	39*	-8	i
CN(C)CCNC(=O)/C=N/O	-5	-7	-9	1	26*	i
CN1CCC(OC2c3ccccc3CCc3ccccc32)CC1	3	.	-30	99*	-6	i
CC(=O)N1CCN(c2ccc(NCc3ccc(F)cc3)cc2)CC1	-7	-5	1	-9	-6	i
c1coc(CNC2CCCCCCC2)c1	10	-10	6	-8	-5	i
CC1(c2ccc(OC(F)F)cc2)NC(=O)N(CC(=O)NC2CCCCC2)C1=O (stereo not given)	7	-9	5	-12	10	i
O=C1NC[C@@H](c2ccccc2)OC(=O)[C@H](Cc2ccc(F)cc2)C/C=C\C[C@H]1CC(=O)N(CCO)Cc1ccccc1	6	-11	-8	16	-6	i
N/C(=N\OC(=O)c1ccc(Cl)cc1)c1[nH]ncc1Br	-14	3	2	3	-3	i
COc1ccc(OCCN(C)C(=O)c2cccc(S(=O)(=O)N(C)c3ccccc3)c2)cc1	37*	-1	-3	-2	-1	i
c1ccc(-c2noc(-c3ccc4ccccc4c3)n2)nc1	42*	-3	1	5	-2	i
